# Reference: paper PMC8384837, “Expanding the binding specificity for RNA recognition by a PUF domain”
# How the values were obtained:
# Test in all cases: yeast three-hybrid, YBZ-1, SC-Leu-His + 0.5 mM 3-AT, 4 days
# Conditions in all cases: tags: N-Gal4 AD-HA kept; label: inside an RPR1-promoter hybrid RNA with tandem MS2 sites; ssRNA
# PUM1 PUF domain R3-LFG = PUM1 PUF domain R3-LFG (Homo sapiens, UniProt Q14671 828-1176, C935L;R936F;Q939G)
# Summary of the method: (§1)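 Matching RNA elements and Pumilio-1 PUF domain libraries, randomized at the three base-contacting residues of every repeat, were co-expressed from a centromeric plasmid in strain YBZ-1 (LexA–MS2 coat fusion, HIS3 reporter). The repeat regions were PCR-amplified and Illumina-sequenced from cells grown four days on SC-Leu (input) or SC-Leu-His + 0.5 mM 3-AT (selection). The interaction score is the log change in variant frequency from input to selection. It is computed in log2, with a pseudocount of 1 for absent variants.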
# PUM1 PUF domain R3-CRR = PUM1 PUF domain R3-CRR (Homo sapiens, UniProt Q14671 828-1176, Q939R)
# Summary of the method: as §1
# PUM1 PUF domain R3-LHG = PUM1 PUF domain R3-LHG (Homo sapiens, UniProt Q14671 828-1176, C935L;R936H;Q939G)
# Summary of the method: as §1
# PUM1 PUF domain R7-EHG = PUM1 PUF domain R7-EHG (Homo sapiens, UniProt Q14671 828-1176, S1079E;N1080H;E1083G)
# Summary of the method: as §1
# PUM1 PUF domain R4-GNC = PUM1 PUF domain R4-GNC (Homo sapiens, UniProt Q14671 828-1176, N971G;H972N;Q975C)
# Summary of the method: as §1
# PUM1 PUF domain R1-SPR = PUM1 PUF domain R1-SPR (Homo sapiens, UniProt Q14671 828-1176, R864P;Q867R)
# Summary of the method: as §1
# PUM1 PUF domain R1-RVT = PUM1 PUF domain R1-RVT (Homo sapiens, UniProt Q14671 828-1176, S863R;R864V;Q867T)
# Summary of the method: as §1
# PUM1 PUF domain R1-GRK = PUM1 PUF domain R1-GRK (Homo sapiens, UniProt Q14671 828-1176, S863G;Q867K)
# Summary of the method: as §1
# PUM1 PUF domain R5-GRI = PUM1 PUF domain R5-GRI (Homo sapiens, UniProt Q14671 828-1176, C1007G;Q1011I)
# Summary of the method: as §1
# PUM1 PUF domain R8-PWH = PUM1 PUF domain R8-PWH (Homo sapiens, UniProt Q14671 828-1176, N1122P;Y1123W;Q1126H)
# Summary of the method: as §1
# PUM1 PUF domain R2-NWW = PUM1 PUF domain R2-NWW (Homo sapiens, UniProt Q14671 828-1176, Y900W;Q903W)
# Summary of the method: as §1
# PUM1 PUF domain R5-ERK = PUM1 PUF domain R5-ERK (Homo sapiens, UniProt Q14671 828-1176, C1007E;Q1011K)
# Summary of the method: as §1
# PUM1 PUF domain R3-GPF = PUM1 PUF domain R3-GPF (Homo sapiens, UniProt Q14671 828-1176, C935G;R936P;Q939F)
# Summary of the method: as §1
# PUM1 PUF domain R6-QRQ = molecular target: T1, PUM1 PUF domain R6-QRQ (Homo sapiens, UniProt Q14671 828-1176, N1043Q;Y1044R)
# T1 sequence: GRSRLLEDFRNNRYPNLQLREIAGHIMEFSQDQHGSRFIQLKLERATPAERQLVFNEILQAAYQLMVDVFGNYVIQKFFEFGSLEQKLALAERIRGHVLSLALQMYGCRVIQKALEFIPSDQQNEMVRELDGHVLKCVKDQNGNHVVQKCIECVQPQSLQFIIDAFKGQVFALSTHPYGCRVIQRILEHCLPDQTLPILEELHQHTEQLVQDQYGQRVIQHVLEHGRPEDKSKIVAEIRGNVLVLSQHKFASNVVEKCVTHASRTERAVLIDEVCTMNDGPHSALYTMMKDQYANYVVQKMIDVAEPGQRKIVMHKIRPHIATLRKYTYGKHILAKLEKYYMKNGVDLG
# Summary of the method: as §1
# PUM1 PUF domain R5-DKQ = PUM1 PUF domain R5-DKQ (Homo sapiens, UniProt Q14671 828-1176, C1007D;R1008K)
# Summary of the method: as §1
# PUM1 PUF domain R5-FRC = PUM1 PUF domain R5-FRC (Homo sapiens, UniProt Q14671 828-1176, C1007F;Q1011C)
# Summary of the method: as §1
# PUM1 PUF domain R5-KQD = PUM1 PUF domain R5-KQD (Homo sapiens, UniProt Q14671 828-1176, C1007K;R1008Q;Q1011D)
# Summary of the method: as §1
# PUM1 PUF domain R2-PWE = PUM1 PUF domain R2-PWE (Homo sapiens, UniProt Q14671 828-1176, N899P;Y900W;Q903E)
# Summary of the method: as §1
# PUM1 PUF domain R7-TSS = PUM1 PUF domain R7-TSS (Homo sapiens, UniProt Q14671 828-1176, S1079T;N1080S;E1083S)
# Summary of the method: as §1
# PUM1 PUF domain R1-KNS = PUM1 PUF domain R1-KNS (Homo sapiens, UniProt Q14671 828-1176, S863K;R864N;Q867S)
# Summary of the method: as §1
sequence,measurement,setting,value
GGCUAGAACUAGUGGAUCCCCCGGCGCCCGGCGGCUCGAGCCCGGGUAAGUGUAAUUAGUCUGCAUGCCGCCGGGCGCCAUGCCUGCAGGUCGACUCUAGAAAACAUG,binding signal,PUM1 PUF domain R3-LFG,1.87 log2 enrichment (interaction score)
same,binding signal,PUM1 PUF domain R3-CRR,2.3 log2 enrichment (interaction score)
same,binding signal,PUM1 PUF domain R3-LHG,4.7 log2 enrichment (interaction score)
GGCUAGAACUAGUGGAUCCCCCGGCGCCCGGCGGCUCGAGCCCGGGUAAGUGUAAGUAGUCUGCAUGCCGCCGGGCGCCAUGCCUGCAGGUCGACUCUAGAAAACAUG,binding signal,PUM1 PUF domain R3-LFG,4.75 log2 enrichment (interaction score)
same,binding signal,PUM1 PUF domain R3-CRR,1.17 log2 enrichment (interaction score)
same,binding signal,PUM1 PUF domain R3-LHG,6.02 log2 enrichment (interaction score)
GGCUAGAACUAGUGGAUCCCCCGGCGCCCGGCGGCUCGAGCCCGGGUAAGUCUAAAUAGUCUGCAUGCCGCCGGGCGCCAUGCCUGCAGGUCGACUCUAGAAAACAUG,binding signal,PUM1 PUF domain R7-EHG,5.15 log2 enrichment (interaction score)
GGCUAGAACUAGUGGAUCCCCCGGCGCCCGGCGGCUCGAGCCCGGGUAAGUGUACAUAGUCUGCAUGCCGCCGGGCGCCAUGCCUGCAGGUCGACUCUAGAAAACAUG,binding signal,PUM1 PUF domain R4-GNC,3.28 log2 enrichment (interaction score)
GGCUAGAACUAGUGGAUCCCCCGGCGCCCGGCGGCUCGAGCCCGGGUAAGUGUAAAUCGUCUGCAUGCCGCCGGGCGCCAUGCCUGCAGGUCGACUCUAGAAAACAUG,binding signal,PUM1 PUF domain R1-SPR,2.62 log2 enrichment (interaction score)
same,binding signal,PUM1 PUF domain R1-RVT,5.15 log2 enrichment (interaction score)
same,binding signal,PUM1 PUF domain R1-GRK,5.64 log2 enrichment (interaction score)
GGCUAGAACUAGUGGAUCCCCCGGCGCCCGGCGGCUCGAGCCCGGGUAAGUGUUAAUAGUCUGCAUGCCGCCGGGCGCCAUGCCUGCAGGUCGACUCUAGAAAACAUG,binding signal,PUM1 PUF domain R5-GRI,3.43 log2 enrichment (interaction score)
GGCUAGAACUAGUGGAUCCCCCGGCGCCCGGCGGCUCGAGCCCGGGUAAGUGUAAAUAGUCUGCAUGCCGCCGGGCGCCAUGCCUGCAGGUCGACUCUAGAAAACAUG,binding signal,PUM1 PUF domain R8-PWH,2.69 log2 enrichment (interaction score)
same,binding signal,PUM1 PUF domain R4-GNC,1.09 log2 enrichment (interaction score)
same,binding signal,PUM1 PUF domain R3-LFG,1.41 log2 enrichment (interaction score)
same,binding signal,PUM1 PUF domain R2-NWW,3.94 log2 enrichment (interaction score)
same,binding signal,PUM1 PUF domain R3-CRR,2.78 log2 enrichment (interaction score)
same,binding signal,PUM1 PUF domain R5-ERK,4.01 log2 enrichment (interaction score)
same,binding signal,PUM1 PUF domain R3-GPF,5.65 log2 enrichment (interaction score)
same,binding signal,PUM1 PUF domain R6-QRQ,2.52 log2 enrichment (interaction score)
same,binding signal,PUM1 PUF domain R5-GRI,3.04 log2 enrichment (interaction score)
GGCUAGAACUAGUGGAUCCCCCGGCGCCCGGCGGCUCGAGCCCGGGUAAGUGUAAAUGGUCUGCAUGCCGCCGGGCGCCAUGCCUGCAGGUCGACUCUAGAAAACAUG,binding signal,PUM1 PUF domain R1-RVT,3.15 log2 enrichment (interaction score)
GGCUAGAACUAGUGGAUCCCCCGGCGCCCGGCGGCUCGAGCCCGGGUAAGUGUCAAUAGUCUGCAUGCCGCCGGGCGCCAUGCCUGCAGGUCGACUCUAGAAAACAUG,binding signal,PUM1 PUF domain R5-DKQ,5.31 log2 enrichment (interaction score)
same,binding signal,PUM1 PUF domain R5-FRC,3.83 log2 enrichment (interaction score)
same,binding signal,PUM1 PUF domain R5-KQD,2.75 log2 enrichment (interaction score)
same,binding signal,PUM1 PUF domain R5-GRI,1.2 log2 enrichment (interaction score)
GGCUAGAACUAGUGGAUCCCCCGGCGCCCGGCGGCUCGAGCCCGGGUAAGUGUGAAUAGUCUGCAUGCCGCCGGGCGCCAUGCCUGCAGGUCGACUCUAGAAAACAUG,binding signal,PUM1 PUF domain R5-GRI,3.52 log2 enrichment (interaction score)
GGCUAGAACUAGUGGAUCCCCCGGCGCCCGGCGGCUCGAGCCCGGGUAAGUGUAUAUAGUCUGCAUGCCGCCGGGCGCCAUGCCUGCAGGUCGACUCUAGAAAACAUG,binding signal,PUM1 PUF domain R4-GNC,3.99 log2 enrichment (interaction score)
GGCUAGAACUAGUGGAUCCCCCGGCGCCCGGCGGCUCGAGCCCGGGUAAGUGUAAAAAGUCUGCAUGCCGCCGGGCGCCAUGCCUGCAGGUCGACUCUAGAAAACAUG,binding signal,PUM1 PUF domain R2-PWE,2.14 log2 enrichment (interaction score)
GGCUAGAACUAGUGGAUCCCCCGGCGCCCGGCGGCUCGAGCCCGGGUAAGUUUAAAUAGUCUGCAUGCCGCCGGGCGCCAUGCCUGCAGGUCGACUCUAGAAAACAUG,binding signal,PUM1 PUF domain R7-TSS,2.55 log2 enrichment (interaction score)
GGCUAGAACUAGUGGAUCCCCCGGCGCCCGGCGGCUCGAGCCCGGGUAAGUGUAAAUUGUCUGCAUGCCGCCGGGCGCCAUGCCUGCAGGUCGACUCUAGAAAACAUG,binding signal,PUM1 PUF domain R1-SPR,1.48 log2 enrichment (interaction score)
same,binding signal,PUM1 PUF domain R1-RVT,4.35 log2 enrichment (interaction score)
same,binding signal,PUM1 PUF domain R1-KNS,3.86 log2 enrichment (interaction score)
same,binding signal,PUM1 PUF domain R1-GRK,3.96 log2 enrichment (interaction score)
GGCUAGAACUAGUGGAUCCCCCGGCGCCCGGCGGCUCGAGCCCGGGUAAGUGUAAAGAGUCUGCAUGCCGCCGGGCGCCAUGCCUGCAGGUCGACUCUAGAAAACAUG,binding signal,PUM1 PUF domain R2-PWE,4.9 log2 enrichment (interaction score)
